{"source": "paper PMC11062922", "about": "(Nature Chemical Biology, 2023)", "tested_on": "PHKG2", "details": "read-out: apparent Kd, n = 1", "note": "Where two headings read alike, the source gives them in different places."}
{"substance": "Lestaurtinib", "values": [{"measurement": "potency estimated from few doses", "setting": "compound concentrations:100 nM and 1000 nM (sheet 'Lestaurtinib' of Supplementary Table 1),run:Lestaurtinib_02339_R1,Plate:MR001", "result": 838, "unit": "nM"}, {"measurement": "potency estimated from few doses", "setting": "compound concentrations:100 nM and 1000 nM (sheet 'Lestaurtinib' of Supplementary Table 1),run:Lestaurtinib_02339_R2,Plate:MR001", "result": 142, "unit": "nM"}, {"measurement": "potency estimated from few doses", "setting": "compound concentrations:100 nM and 1000 nM (sheet 'Lestaurtinib' of Supplementary Table 1),run:Lestaurtinib_02339_R3,Plate:MR001", "result": 275, "unit": "nM"}, {"measurement": "potency estimated from few doses", "setting": "compound concentrations:100 nM and 1000 nM (sheet 'Lestaurtinib' of Supplementary Table 1),run:Lestaurtinib_02364_R1,Plate:MR002", "result": 462, "unit": "nM"}, {"measurement": "potency estimated from few doses", "setting": "compound concentrations:100 nM and 1000 nM (sheet 'Lestaurtinib' of Supplementary Table 1),run:Lestaurtinib_02364_R2,Plate:MR002", "result": 360, "unit": "nM"}, {"measurement": "potency estimated from few doses", "setting": "compound concentrations:100 nM and 1000 nM (sheet 'Lestaurtinib' of Supplementary Table 1),run:Lestaurtinib_02364_R3,Plate:MR002", "result": 574, "unit": "nM"}, {"measurement": "potency estimated from few doses", "setting": "compound concentrations:100 nM and 1000 nM (sheet 'Lestaurtinib' of Supplementary Table 1),run:Lestaurtinib_02367_R1,Plate:MR003", "result": 323, "unit": "nM"}, {"measurement": "potency estimated from few doses", "setting": "compound concentrations:100 nM and 1000 nM (sheet 'Lestaurtinib' of Supplementary Table 1),run:Lestaurtinib_02367_R3,Plate:MR003", "result": 356, "unit": "nM"}, {"measurement": "potency estimated from few doses", "setting": "compound concentrations:100 nM and 1000 nM (sheet 'Lestaurtinib' of Supplementary Table 1),run:Lestaurtinib_02381_R1,Plate:MR004", "result": 137, "unit": "nM"}, {"measurement": "potency estimated from few doses", "setting": "compound concentrations:100 nM and 1000 nM (sheet 'Lestaurtinib' of Supplementary Table 1),run:Lestaurtinib_02381_R2,Plate:MR004", "result": 197, "unit": "nM"}, {"measurement": "potency estimated from few doses", "setting": "compound concentrations:100 nM and 1000 nM (sheet 'Lestaurtinib' of Supplementary Table 1),run:Lestaurtinib_02381_R3,Plate:MR004", "result": 144, "unit": "nM"}, {"measurement": "potency estimated from few doses", "setting": "compound concentrations:100 nM and 1000 nM (sheet 'Lestaurtinib' of Supplementary Table 1),run:Lestaurtinib_02422_R1,Plate:MR006", "result": 213, "unit": "nM"}, {"measurement": "potency estimated from few doses", "setting": "compound concentrations:100 nM and 1000 nM (sheet 'Lestaurtinib' of Supplementary Table 1),run:Lestaurtinib_02422_R2,Plate:MR006", "result": 55.3, "unit": "nM"}, {"measurement": "potency estimated from few doses", "setting": "compound concentrations:100 nM and 1000 nM (sheet 'Lestaurtinib' of Supplementary Table 1),run:Lestaurtinib_02437_R1,Plate:MR007", "result": 135, "unit": "nM"}, {"measurement": "potency estimated from few doses", "setting": "compound concentrations:100 nM and 1000 nM (sheet 'Lestaurtinib' of Supplementary Table 1),run:Lestaurtinib_02443_R1,Plate:MR009", "result": 170, "unit": "nM"}, {"measurement": "potency estimated from few doses", "setting": "compound concentrations:100 nM and 1000 nM (sheet 'Lestaurtinib' of Supplementary Table 1),run:Lestaurtinib_02443_R2,Plate:MR009", "result": 193, "unit": "nM"}, {"measurement": "potency estimated from few doses", "setting": "compound concentrations:100 nM and 1000 nM (sheet 'Lestaurtinib' of Supplementary Table 1),run:Lestaurtinib_02443_R3,Plate:MR009", "result": 99.2, "unit": "nM"}, {"measurement": "potency estimated from few doses", "setting": "compound concentrations:100 nM and 1000 nM (sheet 'Lestaurtinib' of Supplementary Table 1),run:Lestaurtinib_02473_R1,Plate:MR010", "result": 310, "unit": "nM"}, {"measurement": "potency estimated from few doses", "setting": "compound concentrations:100 nM and 1000 nM (sheet 'Lestaurtinib' of Supplementary Table 1),run:Lestaurtinib_02473_R2,Plate:MR010", "result": 228, "unit": "nM"}, {"measurement": "potency estimated from few doses", "setting": "compound concentrations:100 nM and 1000 nM (sheet 'Lestaurtinib' of Supplementary Table 1),run:Lestaurtinib_02473_R3,Plate:MR010", "result": 159, "unit": "nM"}, {"measurement": "potency estimated from few doses", "setting": "compound concentrations:100 nM and 1000 nM (sheet 'Lestaurtinib' of Supplementary Table 1),run:Lestaurtinib_02482_R1,Plate:MR011", "result": 197, "unit": "nM"}, {"measurement": "potency estimated from few doses", "setting": "compound concentrations:100 nM and 1000 nM (sheet 'Lestaurtinib' of Supplementary Table 1),run:Lestaurtinib_02482_R2,Plate:MR011", "result": 501, "unit": "nM"}, {"measurement": "potency estimated from few doses", "setting": "compound concentrations:100 nM and 1000 nM (sheet 'Lestaurtinib' of Supplementary Table 1),run:Lestaurtinib_02482_R3,Plate:MR011", "result": 248, "unit": "nM"}, {"measurement": "potency estimated from few doses", "setting": "compound concentrations:100 nM and 1000 nM (sheet 'Lestaurtinib' of Supplementary Table 1),run:Lestaurtinib_02496_R1,Plate:MR013", "result": 115, "unit": "nM"}, {"measurement": "potency estimated from few doses", "setting": "compound concentrations:100 nM and 1000 nM (sheet 'Lestaurtinib' of Supplementary Table 1),run:Lestaurtinib_02496_R2,Plate:MR013", "result": 362, "unit": "nM"}, {"measurement": "potency estimated from few doses", "setting": "compound concentrations:100 nM and 1000 nM (sheet 'Lestaurtinib' of Supplementary Table 1),run:Lestaurtinib_02496_R3,Plate:MR013", "result": 182, "unit": "nM"}, {"measurement": "potency estimated from few doses", "setting": "compound concentrations:100 nM and 1000 nM (sheet 'Lestaurtinib' of Supplementary Table 1),run:Lestaurtinib_02566_R1,Plate:MR014", "result": 309, "unit": "nM"}, {"measurement": "potency estimated from few doses", "setting": "compound concentrations:100 nM and 1000 nM (sheet 'Lestaurtinib' of Supplementary Table 1),run:Lestaurtinib_02566_R2,Plate:MR014", "result": 151, "unit": "nM"}, {"measurement": "potency estimated from few doses", "setting": "compound concentrations:100 nM and 1000 nM (sheet 'Lestaurtinib' of Supplementary Table 1),run:Lestaurtinib_02566_R3,Plate:MR014", "result": 182, "unit": "nM"}, {"measurement": "potency estimated from few doses", "setting": "compound concentrations:100 nM and 1000 nM (sheet 'Lestaurtinib' of Supplementary Table 1),run:Lestaurtinib_02572_R1,Plate:MR015", "result": 92, "unit": "nM"}, {"measurement": "potency estimated from few doses", "setting": "compound concentrations:100 nM and 1000 nM (sheet 'Lestaurtinib' of Supplementary Table 1),run:Lestaurtinib_02572_R2,Plate:MR015", "result": 444, "unit": "nM"}, {"measurement": "potency estimated from few doses", "setting": "compound concentrations:100 nM and 1000 nM (sheet 'Lestaurtinib' of Supplementary Table 1),run:Lestaurtinib_02584_R1,Plate:MR017", "result": 215, "unit": "nM"}, {"measurement": "potency estimated from few doses", "setting": "compound concentrations:100 nM and 1000 nM (sheet 'Lestaurtinib' of Supplementary Table 1),run:Lestaurtinib_02584_R2,Plate:MR017", "result": 239, "unit": "nM"}, {"measurement": "potency estimated from few doses", "setting": "compound concentrations:100 nM and 1000 nM (sheet 'Lestaurtinib' of Supplementary Table 1),run:Lestaurtinib_02606_R1,Plate:MR019", "result": 197, "unit": "nM"}, {"measurement": "potency estimated from few doses", "setting": "compound concentrations:100 nM and 1000 nM (sheet 'Lestaurtinib' of Supplementary Table 1),run:Lestaurtinib_02606_R2,Plate:MR019", "result": 175, "unit": "nM"}, {"measurement": "potency estimated from few doses", "setting": "compound concentrations:100 nM and 1000 nM (sheet 'Lestaurtinib' of Supplementary Table 1),run:Lestaurtinib_02606_R3,Plate:MR019", "result": 636, "unit": "nM"}, {"measurement": "potency estimated from few doses", "setting": "compound concentrations:100 nM and 1000 nM (sheet 'Lestaurtinib' of Supplementary Table 1),run:Lestaurtinib_02624_R1,Plate:MR020", "result": 390, "unit": "nM"}]}
